# Where two headings read alike, the source gives them in different places.
# Tests used:
# [1] = target: Q6ZSR9 (human, UniProt Q6ZSR9); details: read-out: apparent Kd, n = 1
# [2] = test system: SIK2; details: read-out: apparent Kd, n = 1
# Q6ZSR9, sequence (Q6ZSR9 whole entry, looked up): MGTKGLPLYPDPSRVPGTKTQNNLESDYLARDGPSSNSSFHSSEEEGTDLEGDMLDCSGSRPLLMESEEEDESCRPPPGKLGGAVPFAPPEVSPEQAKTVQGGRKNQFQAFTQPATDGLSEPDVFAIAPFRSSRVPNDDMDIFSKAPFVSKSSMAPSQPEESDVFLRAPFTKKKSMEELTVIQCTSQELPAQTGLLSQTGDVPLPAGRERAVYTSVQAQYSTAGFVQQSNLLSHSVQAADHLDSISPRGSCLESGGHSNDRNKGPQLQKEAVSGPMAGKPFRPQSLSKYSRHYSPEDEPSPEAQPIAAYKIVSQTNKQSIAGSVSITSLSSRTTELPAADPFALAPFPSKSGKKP
substance,measurement,setting,value
Lestaurtinib,potency estimated from few doses,"[1]; compound concentrations:100 nM and 1000 nM (sheet 'Lestaurtinib' of Supplementary Table 1),run:Lestaurtinib_03172_R2,Plate:MR031",0.0545 µM
same,potency estimated from few doses,"[1]; compound concentrations:100 nM and 1000 nM (sheet 'Lestaurtinib' of Supplementary Table 1),run:Lestaurtinib_03172_R3,Plate:MR031",0.0575 µM
same,potency estimated from few doses,"[1]; compound concentrations:100 nM and 1000 nM (sheet 'Lestaurtinib' of Supplementary Table 1),run:Lestaurtinib_03252_R1,Plate:MR032",0.0613 µM
same,potency estimated from few doses,"[1]; compound concentrations:100 nM and 1000 nM (sheet 'Lestaurtinib' of Supplementary Table 1),run:Lestaurtinib_03260_R2,Plate:MR033",0.113 µM
same,potency estimated from few doses,"[1]; compound concentrations:100 nM and 1000 nM (sheet 'Lestaurtinib' of Supplementary Table 1),run:Lestaurtinib_03260_R3,Plate:MR033",0.0795 µM
same,potency estimated from few doses,"[2]; compound concentrations:100 nM and 1000 nM (sheet 'Lestaurtinib' of Supplementary Table 1),run:Lestaurtinib_02339_R2,Plate:MR001",0.0446 µM
same,potency estimated from few doses,"[2]; compound concentrations:100 nM and 1000 nM (sheet 'Lestaurtinib' of Supplementary Table 1),run:Lestaurtinib_02364_R1,Plate:MR002",0.0536 µM
same,potency estimated from few doses,"[2]; compound concentrations:100 nM and 1000 nM (sheet 'Lestaurtinib' of Supplementary Table 1),run:Lestaurtinib_02367_R1,Plate:MR003",0.0518 µM
same,potency estimated from few doses,"[2]; compound concentrations:100 nM and 1000 nM (sheet 'Lestaurtinib' of Supplementary Table 1),run:Lestaurtinib_02367_R2,Plate:MR003",0.0573 µM
same,potency estimated from few doses,"[2]; compound concentrations:100 nM and 1000 nM (sheet 'Lestaurtinib' of Supplementary Table 1),run:Lestaurtinib_02367_R3,Plate:MR003",0.0515 µM
same,potency estimated from few doses,"[2]; compound concentrations:100 nM and 1000 nM (sheet 'Lestaurtinib' of Supplementary Table 1),run:Lestaurtinib_02381_R1,Plate:MR004",0.0564 µM
same,potency estimated from few doses,"[2]; compound concentrations:100 nM and 1000 nM (sheet 'Lestaurtinib' of Supplementary Table 1),run:Lestaurtinib_02381_R2,Plate:MR004",0.0624 µM
same,potency estimated from few doses,"[2]; compound concentrations:100 nM and 1000 nM (sheet 'Lestaurtinib' of Supplementary Table 1),run:Lestaurtinib_02381_R3,Plate:MR004",0.0301 µM
same,potency estimated from few doses,"[2]; compound concentrations:100 nM and 1000 nM (sheet 'Lestaurtinib' of Supplementary Table 1),run:Lestaurtinib_02407_R1,Plate:MR005",0.0507 µM
same,potency estimated from few doses,"[2]; compound concentrations:100 nM and 1000 nM (sheet 'Lestaurtinib' of Supplementary Table 1),run:Lestaurtinib_02407_R2,Plate:MR005",0.0525 µM
same,potency estimated from few doses,"[2]; compound concentrations:100 nM and 1000 nM (sheet 'Lestaurtinib' of Supplementary Table 1),run:Lestaurtinib_02422_R2,Plate:MR006",0.00974 µM
same,potency estimated from few doses,"[2]; compound concentrations:100 nM and 1000 nM (sheet 'Lestaurtinib' of Supplementary Table 1),run:Lestaurtinib_02422_R3,Plate:MR006",0.0526 µM
same,potency estimated from few doses,"[2]; compound concentrations:100 nM and 1000 nM (sheet 'Lestaurtinib' of Supplementary Table 1),run:Lestaurtinib_02437_R1,Plate:MR007",0.0506 µM
same,potency estimated from few doses,"[2]; compound concentrations:100 nM and 1000 nM (sheet 'Lestaurtinib' of Supplementary Table 1),run:Lestaurtinib_02437_R3,Plate:MR007",0.00745 µM
same,potency estimated from few doses,"[2]; compound concentrations:100 nM and 1000 nM (sheet 'Lestaurtinib' of Supplementary Table 1),run:Lestaurtinib_02438_R2,Plate:MR008",0.0414 µM
same,potency estimated from few doses,"[2]; compound concentrations:100 nM and 1000 nM (sheet 'Lestaurtinib' of Supplementary Table 1),run:Lestaurtinib_02438_R3,Plate:MR008",0.0347 µM
same,potency estimated from few doses,"[2]; compound concentrations:100 nM and 1000 nM (sheet 'Lestaurtinib' of Supplementary Table 1),run:Lestaurtinib_02443_R1,Plate:MR009",0.0493 µM
same,potency estimated from few doses,"[2]; compound concentrations:100 nM and 1000 nM (sheet 'Lestaurtinib' of Supplementary Table 1),run:Lestaurtinib_02443_R2,Plate:MR009",0.051 µM
same,potency estimated from few doses,"[2]; compound concentrations:100 nM and 1000 nM (sheet 'Lestaurtinib' of Supplementary Table 1),run:Lestaurtinib_02443_R3,Plate:MR009",0.0511 µM
same,potency estimated from few doses,"[2]; compound concentrations:100 nM and 1000 nM (sheet 'Lestaurtinib' of Supplementary Table 1),run:Lestaurtinib_02473_R2,Plate:MR010",0.0442 µM
same,potency estimated from few doses,"[2]; compound concentrations:100 nM and 1000 nM (sheet 'Lestaurtinib' of Supplementary Table 1),run:Lestaurtinib_02473_R3,Plate:MR010",0.0301 µM
same,potency estimated from few doses,"[2]; compound concentrations:100 nM and 1000 nM (sheet 'Lestaurtinib' of Supplementary Table 1),run:Lestaurtinib_02482_R2,Plate:MR011",0.0523 µM
same,potency estimated from few doses,"[2]; compound concentrations:100 nM and 1000 nM (sheet 'Lestaurtinib' of Supplementary Table 1),run:Lestaurtinib_02482_R3,Plate:MR011",0.0449 µM
same,potency estimated from few doses,"[2]; compound concentrations:100 nM and 1000 nM (sheet 'Lestaurtinib' of Supplementary Table 1),run:Lestaurtinib_02487_R2,Plate:MR012",0.0478 µM
same,potency estimated from few doses,"[2]; compound concentrations:100 nM and 1000 nM (sheet 'Lestaurtinib' of Supplementary Table 1),run:Lestaurtinib_02487_R3,Plate:MR012",0.0595 µM
same,potency estimated from few doses,"[2]; compound concentrations:100 nM and 1000 nM (sheet 'Lestaurtinib' of Supplementary Table 1),run:Lestaurtinib_02496_R1,Plate:MR013",0.0442 µM
same,potency estimated from few doses,"[2]; compound concentrations:100 nM and 1000 nM (sheet 'Lestaurtinib' of Supplementary Table 1),run:Lestaurtinib_02496_R3,Plate:MR013",0.0402 µM
same,potency estimated from few doses,"[2]; compound concentrations:100 nM and 1000 nM (sheet 'Lestaurtinib' of Supplementary Table 1),run:Lestaurtinib_02566_R2,Plate:MR014",0.0489 µM
same,potency estimated from few doses,"[2]; compound concentrations:100 nM and 1000 nM (sheet 'Lestaurtinib' of Supplementary Table 1),run:Lestaurtinib_02566_R3,Plate:MR014",0.0626 µM
same,potency estimated from few doses,"[2]; compound concentrations:100 nM and 1000 nM (sheet 'Lestaurtinib' of Supplementary Table 1),run:Lestaurtinib_02572_R1,Plate:MR015",0.046 µM
same,potency estimated from few doses,"[2]; compound concentrations:100 nM and 1000 nM (sheet 'Lestaurtinib' of Supplementary Table 1),run:Lestaurtinib_02572_R2,Plate:MR015",0.0515 µM
same,potency estimated from few doses,"[2]; compound concentrations:100 nM and 1000 nM (sheet 'Lestaurtinib' of Supplementary Table 1),run:Lestaurtinib_02572_R3,Plate:MR015",0.0516 µM
same,potency estimated from few doses,"[2]; compound concentrations:100 nM and 1000 nM (sheet 'Lestaurtinib' of Supplementary Table 1),run:Lestaurtinib_02577_R1,Plate:MR016",0.0515 µM
same,potency estimated from few doses,"[2]; compound concentrations:100 nM and 1000 nM (sheet 'Lestaurtinib' of Supplementary Table 1),run:Lestaurtinib_02577_R2,Plate:MR016",0.0448 µM
same,potency estimated from few doses,"[2]; compound concentrations:100 nM and 1000 nM (sheet 'Lestaurtinib' of Supplementary Table 1),run:Lestaurtinib_02577_R3,Plate:MR016",0.0469 µM
same,potency estimated from few doses,"[2]; compound concentrations:100 nM and 1000 nM (sheet 'Lestaurtinib' of Supplementary Table 1),run:Lestaurtinib_02584_R1,Plate:MR017",0.051 µM
same,potency estimated from few doses,"[2]; compound concentrations:100 nM and 1000 nM (sheet 'Lestaurtinib' of Supplementary Table 1),run:Lestaurtinib_02584_R2,Plate:MR017",0.0496 µM
